Measured values published in PubChem BioAssay (Tox21).
Where “and” joins values, the source holds several entries; their conditions need not be identical. Identical values can stand only once. Results filed as inconclusive are left out. Entries that show only a call come without a potency. Calls of active or inactive are those of the source. Calls follow the shape of the dose curve; as a rule, active = well fitted cell-killing curve with a large enough effect in the repeat runs; inconclusive = weak or mixed curves, or effect the other way; inactive = no such curve, though single readings can be large or run the other way.
Potency is read from the fitted curve at half-maximal effect.

Assay: qHTS assay to identify small molecule agonists of the farnesoid-X-receptor (FXR) signaling pathway - cell viability counter screen (AID 743218); also: nearly all actives have a fitted effect of over 45% in size
Conditions: FXR-bla HEK293T viability, CellTiter-Glo luminescence, 16 h; series mostly up to 62.6 µM; viability change, negative = cytotoxic: at the top concentration
From the text: U.S. Tox21 Program National Center for Advancing Translational Sciences [NCATS] NIH Chemical Genomics Center [NCGC] U.S. Environmental Protection Agency [EPA] National Institutes of Environmental Health Sciences [NIEHS] National Toxicology Program [NTP] U.S. Food and Drug Administration [FDA] Tox21 Assay Overview: The farnesoid-X-receptor (FXR), a nuclear hormone receptor, is highly expressed in liver, intestine, kidney and adrenal cortex. Natural ligands of FXR are the bile acids (Cholic acid, Chenodeoxy cholic acid etc). FXR is an important regulator of diverse metabolic pathways, including the bile acid homeostasis, lipid and glucose metabolisms. FXR regulates the expression of target genes by binding either as a monomer or as a heterodimer with the retinoid X receptor (RXR). Numerous studies have reported that FXR exerts protective function during cholestasis, diabetes, liver regeneration, and cancer. To identify compounds that activate FXR signaling, GeneBLAzer FXR-UAS-bla HEK 293T cell line (Invitrogen, Carlsbad, CA) containing a beta-lactamase reporter gene under the control of a UAS response element was used to screen the Tox21 10K compound library. The cytotoxicity of the Tox21 compound library against the FXR-bla cell line was tested in parallel by measuring the cell viability using CellTiter-Glo assay in the same wells.
Tox21 Assay Protocol Summary: FXR-bla cells were dispensed at 5000 cells/5uL/well in 1536-well black wall/clear bottom plates using a Multidrop Combi (Thermo Fisher Scientific, Waltham, MA) dispenser. After the assay plates were incubated at 37 C and 5% CO2 for 5 h, 23 nL of compounds dissolved in DMSO, positive controls or DMSO only was transferred to the assay plate by a Pintool station (Kalypsys, San Diego, CA). The assay plates were incubated at 37C for 16 h. After 1 uL of LiveBLAzerTM B/G FRET substrate was added using a Bioraptr Flying Reagent Dispenser (FRD) workstation (Beckman Coulter, Indianapolis, IN), the plates were incubated at room temperature for 2 h, and fluorescence intensity was measured by an Envision plate reader (PerkinElmer, Shelton, CT). For cell viability readout that measures cytotoxicity, 4uL/well of CellTiter-Glo reagent was added into the assay plates using a Bioraptr FRD. After 30 min incubation at room temperature, the luminescence intensity in the plates was measured using a ViewLux plate reader (PerkinElmer).
In the case of CCN(CC)C(=O)C(C)Oc1cccc2ccccc12 (stereo not given), the Potency is reported as “inactive”.
With CCC[CH2][Sn]([Cl])([Cl])[CH2]CCC the Potency was 140 nM (active) and 24.5 nM (active).
In the case of O=C(O)CF, the Potency is reported as “inactive”.
For N#Cc1nn(-c2c(Cl)cc(C(F)(F)F)cc2Cl)c(N)c1S(=O)C(F)(F)F (stereo not given), the “viability change, negative = cytotoxic” value was -17.9% (inactive).
In the case of OCCOCCO, the Potency is reported as “inactive”.
In the case of CCOP(=S)(OCC)OP(=S)(OCC)OCC, the “viability change, negative = cytotoxic” value is reported as -1.65% [at 81.1 µM] (inactive).
For CC(C)COC(=O)c1ccccc1C(=O)OCC(C)C, the Potency was “inactive”.
With CC(C)Nc1ccc(Nc2ccccc2)cc1 the “viability change, negative = cytotoxic” value was 2.8% (inactive).
In the case of CC(C)(c1ccccc1)c1ccc(O)cc1, the Potency is reported as “inactive”.
With O=NN1CCOCC1 the Potency was “inactive”.
With CC(O)CN(CC(C)O)CC(C)O (stereo not given) the Potency was “inactive”.
For CCCCCCCCCc1ccc(O)cc1, the “viability change, negative = cytotoxic” value was -0.0891% [at 81.1 µM] (inactive).
For COc1ccc(O)c(C(C)(C)C)c1, the Potency was “inactive”.
In the case of O=C(O)c1nn(Cc2ccc(Cl)cc2Cl)c2ccccc12, the “viability change, negative = cytotoxic” value is reported as 0.64% (inactive).
For COc1ccc(C=O)cc1OC, the Potency was “inactive”.
In the case of COP(=O)(NC(C)=O)SC (stereo not given), the “viability change, negative = cytotoxic” value is reported as 2.04% (inactive).
In the case of Nc1ccc([N+](=O)[O-])cc1N, the “viability change, negative = cytotoxic” value is reported as -26% (inactive).
For CN(C)c1nc(=O)n(C2CCCCC2)c(=O)n1C, the Potency was “inactive”.
For Cc1cc(Cl)ccc1N=CN(C)C, the Potency was “inactive”.
With CNC(=O)CSP(=S)(OC)OC the “viability change, negative = cytotoxic” value was -5.3% (inactive).
In the case of CCC[CH2][Sn]([Cl])([CH2]CCC)[CH2]CCC, the Potency is reported as 873 nM (active) and 1.23 µM (active).
With ClCc1ccccn1 the Potency was “inactive”.
With [CH3][Sn]([Cl])([Cl])[Cl] the “viability change, negative = cytotoxic” value was 19.7% (inactive).
In the case of CCNc1nc(Cl)nc(NC(C)(C)C#N)n1, the Potency is reported as “inactive”.
For CC(C)=CC1C(C(=O)OCN2C(=O)C3=C(CCCC3)C2=O)C1(C)C (stereo not given), the Potency was “inactive”.
For c1ccc2c(c1)Nc1ccccc1S2, the “viability change, negative = cytotoxic” value was -17.5% (inactive).
In the case of CC1(C)C(C(=O)OC(C#N)c2cccc(Oc3ccccc3)c2)C1(C)C (stereo not given), the Potency is reported as “inactive”.
For OC(c1ccc(Cl)cc1)(c1cncnc1)c1ccccc1Cl (stereo not given), the Potency was “inactive”.
In the case of Brc1ccc(Br)cc1, the Potency is reported as “inactive”.
With CC(C)(O)C#N the Potency was “inactive”.
With COP(=S)(OC)SCn1nnc2ccccc2c1=O the “viability change, negative = cytotoxic” value was -0.0704% (inactive).
In the case of Clc1cccc(C(Cl)(Cl)Cl)n1, the Potency is reported as “inactive”.
With CCC(=O)Nc1ccc(Cl)c(Cl)c1 the Potency was “inactive”.
For C[C@]12CC[C@H]3[C@@H](CCC4=CC(=O)CC[C@@H]43)[C@@H]1CC[C@@H]2O, the Potency was “inactive”.
In the case of CCOP(=O)(OCC)OCC, the Potency is reported as “inactive”.
For O=C1CCCO1, the “viability change, negative = cytotoxic” value was 2.41% (inactive).
For CSc1nc(NC(C)C)nc(NC(C)C)n1, the “viability change, negative = cytotoxic” value was -2.4% (inactive).
With Cc1ccc([N+](=O)[O-])cc1 the Potency was “inactive”.
For CNC(=O)Oc1cccc2c1OC(C)(C)C2, the Potency was “inactive”.
In the case of CCOS(=O)(=O)OCC, the Potency is reported as “inactive”.
